# Reference: PubChem BioAssay AID504882 (Broad Institute, 2011)
# In all, about 1,200 compounds went through this assay and about 290 (24%) were called active. Not shown: some 9% with an inconclusive outcome. Only a sample is shown. Potency and affinity values are given separately. Values without a mark were called inactive. The rule behind the calls is not given here.
# Experiment: LCL viability reduction – cell-based, plate reader, cherry-picks, set 2, cytotoxicity control, dose response (AID 504882);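 note: 0% = neutral control wells and -100% = positive control wells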
# Conditions: EBV lymphoblastoid cells (LCL) viability; series mostly up to 19.5 µM; activity change, negative = cytotoxicity: at the top concentration
row,SMILES,"activity change, negative = cytotoxicity"
1,CCOc1ccc(S(=O)(=O)N2CCC(C(=O)NCCc3ccc(S(N)(=O)=O)cc3)CC2)cc1,10.4%
2,NC(=O)c1ccccc1N/C=C/C(=O)c1cccs1,-4.97%
3,O=C(N/C(=C/c1ccc(Br)cc1)C(=O)N1CCOCC1)c1ccc(Br)o1,17.4%
4,O=C(Nc1ncc(Br)s1)C(Cc1ccccc1)n1cccc1 (stereo not drawn),-1.84%
5,CN(C)CCC(c1ccccc1)c1ccccn1 (stereo not drawn),7.71%
6,CCC(C)n1ncn(-c2ccc(N3CCN(c4ccc(OCC5COC(Cn6cncn6)(c6ccc(Cl)cc6Cl)O5)cc4)CC3)cc2)c1=O (stereo not drawn),8.73%
7,CCn1c(=O)c2c(cnn2C)c2ccccc21,-1.53%
8,Cn1cccc1/C=N/n1c(-c2ccc(Cl)cc2Cl)n[nH]c1=S,13.1%
9,CC(=C/c1ccccc1)/C=N/n1c(-c2ccncc2)n[nH]c1=S,5.21%
10,OC(CCCN1CCCCC1)(c1ccccc1)c1ccccc1,14.8%
11,COc1ccc(N2C(=O)C(Cl)=C(NCc3ccccc3)C2=O)cc1,21.9%
12,COC(=O)[C@@]1(C)[C@H]2C(=O)N(Cc3ccccc3)C(=O)[C@H]2[C@H]2CN=C(SCc3ccc(Cl)cc3)N21,14.4%
13,CC(C)Nc1nnc(SCC(=O)c2c(N)n(Cc3ccccc3)c(=O)n(C)c2=O)s1,-5.09%
14,CCN(C(=O)c1cc(OC)c(OC)c(OC)c1)C1CCCCC1,4.8%
15,COC(=O)C1=NNC(C(=O)OC)C1c1ccccc1 (stereo not drawn),10.5%
16,Cn1c(=O)c2c(ncn2CC(=O)Nc2cc(S(=O)(=O)N3CCCCC3)ccc2O)n(C)c1=O,22.4%
17,COCCN1Cc2cccc(C(=O)N3CCN(c4cc(C)ccc4C)CC3)c2C1=O,-0.546%
18,O=C(Nc1cc(C(F)(F)F)cc(C(F)(F)F)c1)Nc1cnn(-c2ccc([N+](=O)[O-])cc2)c1C(F)(F)F,-5.69%
19,CCOCCCn1cnc2c3cc(F)ccc3n(C)c2c1=O,4.71%
20,CCOC(=O)CCSc1nc(N2CCOCC2)c2c(c1C#N)CC(C)(C)OC2,20.7%
21,COc1ccc(-c2cn3nc4c(nc3n2)CCCC4)cc1,-0.376%
22,COc1cccc(C(=O)OCn2nnc3ccccc3c2=O)c1OC,17.8%
23,Nc1nc(N)nc(-c2cc(Cl)ccc2Cl)n1,11.4%

row,SMILES,"activity change, negative = cytotoxicity"
1,O=C(COc1ccc2ccccc2c1)NCCNC(=O)COc1ccc2ccccc2c1,13.9%
2,O=c1c2cnn(-c3ccccc3)c2nc(-c2cccs2)n1-c1ccc(Br)cc1,-8.44%
3,CC1CC(C)CN(S(=O)(=O)c2ccc(NC(=O)CCN3C(=O)C4CC=CCC4C3=O)cc2)C1 (stereo not drawn),10.9%
4,COc1ccc(S(=O)(=O)NCC(c2cccnc2)N2CCN(c3ccc(F)cc3)CC2)cc1C (stereo not drawn),13.6%
5,CC(=O)c1sc(NC(=O)C2COc3ccccc3O2)nc1C (stereo not drawn),10.2%
6,Cc1nc2ncccn2c1-c1csc(Nc2ccccc2)n1,-27.8%
7,O=C(COC(=O)c1cc2ccccc2cc1O)NCc1ccccc1,18%
8,CCNc1nc(CN2CCOCC2)nc2sc3c(c12)CCC3,12%
9,O=c1c(O)c(-c2ccc(O)c(O)c2)oc2cc(O)cc(O)c12,2.22%
10,O=C(O)[C@@H]1[C@H]2C[C@H]3c4[nH]c5ccccc5c4CCN3C[C@@H]2CC[C@@H]1O,5.86%
11,CC1=NN(C(N)=S)C(=O)C1N=Nc1cccc(C(=O)O)c1 (stereo not drawn),22%
12,Cc1ccc(C(=O)Nc2ccc3c(c2)OCCO3)c(Cl)c1,3.86%
13,Cc1ccc(C)c(S(=O)(=O)N2CCN(C(=O)c3ccc(C)s3)CC2)c1,0.259%
14,N#Cc1c(Nc2ccccc2)sc(C(=O)c2ccc(F)cc2)c1N,15.1%
15,CNC(=S)Nc1ccc2nc(C)c(C)nc2c1,19.5%
16,Oc1[nH]c2ccccc2c1N=Nc1c(F)c(F)c(Cl)c(F)c1F,8.45%
17,CCn1nnc2cc(C(=O)NCCc3ccccc3F)ccc21,10.1%
18,O=C(Nc1cccc(C(=O)O)c1)Nc1ccccc1Cl,9.77%
19,CCc1ccc(/C=N/NC(=O)c2ccccn2)cc1,-13.3%
20,Cc1ccc(C(=O)Nc2nnc(SCC(=O)N3CCCc4ccccc43)s2)cc1,7.65%
21,CCC(Oc1ccccc1)C(=O)NC1CCSC1=O (stereo not drawn),9.69%
22,O=C(O)/C=C/c1ccc2ccccc2n1,22.6%
23,CN(C)CCN(Cc1ccc(Cl)cc1)c1ccccn1,11.6%

row,SMILES,"activity change, negative = cytotoxicity"
1,Cc1ccc(C(=O)Nc2cccc(C(=O)O)c2)cc1S(=O)(=O)N1CCCCC1,-1.48%
2,CCCCN(c1ccccc1)c1ncnc(N)c1[N+](=O)[O-],3.49%
3,O=C(N/N=C/c1cccc(O)c1)c1ccc2c(c1)OCCO2,9.59%
4,O=C(NN1C(=O)C2C3C=CC(C4CC34)C2C1=O)c1cccc(Cl)c1 (stereo not drawn),20%
5,CC(C)(C)n1nc(-c2ccc(F)cc2)c2c(N)ncnc21,22.3%
6,COc1cc(OC)cc(-c2cc3nc(C)c(CCC(=O)O)c(C)n3n2)c1,8.49%
7,CN(C)CC(C)(C)CNS(=O)(=O)c1ccc(OC(F)(F)F)cc1,15.3%
8,COc1cccc(C2=CC(=O)C[C@H](c3ccc4c(c3)OCO4)C2)c1,4.25%
9,COC(=O)CN(c1ccccc1F)S(=O)(=O)c1ccc(C)cc1,-3.06%
10,CCCCCCNC(=O)O[C@]12C[C@@H](C(=O)OC)[C@@H](C(=O)OC)C[C@@]1(O)CN(S(=O)(=O)c1ccc(C)cc1)C2,12.3%
11,CN(CCNC(=O)C1CCN(S(=O)(=O)N2CCOCC2)CC1)CCc1ccccc1,6.51%
12,O=c1c2cnn(-c3ccccc3)c2nc(-c2cccs2)n1-c1ccc(Cl)cc1,-2.24%
13,NNC(=O)c1cccc(COc2ccc3c(c2)CCC3)c1,2.55%
14,S=c1[nH]nc(C2CCCCC2)n1/N=C/c1ccncc1,-5.82%
15,N#CC1=C(N)C(C#N)(C#N)C(c2cccnc2)C2CC(c3ccccc3)CC=C12 (stereo not drawn),-16.7%
16,COc1cc(CC(=O)N(c2ccccc2)c2nc(C)cs2)cc(OC)c1OC,-0.151%
17,O=C(CN1C(=O)c2ccccc2S1(=O)=O)Nc1ncc(Cl)cc1Cl,6.69%
18,Cc1ccc(-n2c(=O)c3c(c4cc(C)ccc4n3C)n(CC(=O)NCC3CCCO3)c2=O)cc1 (stereo not drawn),6.18%
19,COc1ccc(C)cc1S(=O)(=O)N(CC(=O)Nc1cc([N+](=O)[O-])ccc1C)c1ccc(C)c(C)c1,4.1%
20,O=C(c1sc2cc([N+](=O)[O-])ccc2c1Cl)N1CCOCC1,14.3%
21,Cc1cc(=O)[nH]c(N/N=C/c2ccc(C)o2)n1,29.3%
22,Cc1cc(N=Cc2c(O)ccc3cc(Br)ccc23)no1,18.9%
